Measurements from PubChem BioAssay (NCI).
Compounds without any hit were thinned out: in the full panel of roughly 83,000, 20% have a hit.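 Plates (96-well) were seeded with cells, treated with compound at one concentration, and incubated for 48 hours before percent growth was determined.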 Active and inactive are the calls of the source. How the source made its calls: active means growth percent below 10; inactive means the rest.

Key:
Assay in all cases: NCI-60 one-dose screen, 48 h (100 = growth as untreated, 0 = no growth, -100 = all killed)
SR leukemia = settings: 10 µM unless noted
RPMI-8226 leukemia = settings: 10 µM unless noted
OVCAR-8 ovarian = settings: 10 µM unless noted
OVCAR-5 ovarian = settings: 10 µM unless noted
OVCAR-4 ovarian = settings: 10 µM unless noted
SK-OV-3 ovarian = settings: 10 µM unless noted
IGROV1 ovarian = settings: 10 µM unless noted
OVCAR-3 ovarian = settings: 10 µM unless noted
T-47D breast = settings: 10 µM unless noted
BT-549 breast = settings: 10 µM unless noted
MDA-MB-435 melanoma = settings: 10 µM unless noted
SW-620 colon = settings: 10 µM unless noted
MCF7 breast = settings: 10 µM unless noted
HCT-116 colon = settings: 10 µM unless noted
HCC-2998 colon = settings: 10 µM
KM12 colon = settings: 10 µM unless noted
NCI/ADR-RES ovarian = settings: 10 µM unless noted
HS 578T breast = settings: 10 µM

Measured: growth

CCCCN1C(=O)c2cccc3c(-c4ccc5c(c4)ncn5C4CCCCC4)ccc(c23)C1=O
inactive: SR leukemia 91.1% | RPMI-8226 leukemia 108% | OVCAR-8 ovarian 89.9% | OVCAR-5 ovarian 98.3% | OVCAR-4 ovarian 97.6% | SK-OV-3 ovarian 92.3% | IGROV1 ovarian 108% | OVCAR-3 ovarian 101% | T-47D breast 81.9% | BT-549 breast 99.4% | MDA-MB-435 melanoma 109% | SW-620 colon 107% | MCF7 breast 96.7% | HCT-116 colon 91.7% | HCC-2998 colon 102% | KM12 colon 92.2%

COc1ccc2c(c1)cn1c3ccc(O)cc3nc(N)c21
inactive: RPMI-8226 leukemia 25.4% | OVCAR-8 ovarian 28.1% | OVCAR-5 ovarian 38.3% | OVCAR-4 ovarian 37.7% | IGROV1 ovarian 17.4% | OVCAR-3 ovarian 43% | T-47D breast 37.3% | SW-620 colon 26.8% | MCF7 breast 17.2% | HCT-116 colon 18% | HCC-2998 colon 22.5% | KM12 colon 27.1%
active: SR leukemia 3.65% | SK-OV-3 ovarian 5.03% | NCI/ADR-RES ovarian -0.794% | MDA-MB-435 melanoma -16.6%

Cc1cccc(Cl)c1NC(=O)c1cnc(Nc2cc(N3CCOCC3)cc(N3CCOCC3)c2)s1
inactive: SR leukemia 15.7% | RPMI-8226 leukemia 89.8% | OVCAR-5 ovarian 23.3% | OVCAR-4 ovarian 60.4% | OVCAR-3 ovarian 19.7% | NCI/ADR-RES ovarian 23.6% | BT-549 breast 56.3% | MDA-MB-435 melanoma 10.3% | SW-620 colon 82.2% | MCF7 breast 75% | HCT-116 colon 11.5% | KM12 colon 62.4%
active: OVCAR-8 ovarian -36.2% | SK-OV-3 ovarian -38.7% | IGROV1 ovarian -51.7% | T-47D breast 0.787%

Cn1ncc(Cl)c1-c1cc(C(=O)N[C@H](CN)Cc2ccc(F)c(F)c2)oc1Cl
active: SR leukemia -10.6% | RPMI-8226 leukemia -5.77% | OVCAR-8 ovarian -38.4% | OVCAR-5 ovarian 5.81% | SK-OV-3 ovarian -41.6% | IGROV1 ovarian -23.8% | T-47D breast -50.7% | BT-549 breast -66.4% | MDA-MB-435 melanoma -59.8% | MCF7 breast -28.5% | HCT-116 colon -28.3% | HCC-2998 colon -89.9% | KM12 colon -39.2%
inactive: OVCAR-4 ovarian 24.8% | OVCAR-3 ovarian 18.2% | SW-620 colon 27.9%

Cc1cc(-c2cc(O)ccc2Cl)cc2nnc(Nc3ccc(OCCN4CCCC4)cc3)nc12
active: SR leukemia -35% | RPMI-8226 leukemia -43.9% | OVCAR-8 ovarian -63.6% | OVCAR-5 ovarian -83.5% | OVCAR-4 ovarian -81.9% | SK-OV-3 ovarian -77.7% | IGROV1 ovarian -60.2% | OVCAR-3 ovarian -79.7% | T-47D breast -47.8% | BT-549 breast -50.7% | MDA-MB-435 melanoma -73.3% | SW-620 colon -74.8% | MCF7 breast -54.4% | HCT-116 colon -57.5% | HCC-2998 colon -72.6% | KM12 colon -76.2%

N#Cc1c(NC(=O)c2ccco2)[n+]([O-])c2cc(F)c(F)cc2[n+]1[O-]
active: SR leukemia 8.42%
inactive: RPMI-8226 leukemia 17.8% | OVCAR-8 ovarian 38.9% | OVCAR-5 ovarian 119% | OVCAR-4 ovarian 89.7% | SK-OV-3 ovarian 99.4% | IGROV1 ovarian 29.6% | OVCAR-3 ovarian 102% | NCI/ADR-RES ovarian 112% | T-47D breast 71.8% | MDA-MB-435 melanoma 98% | SW-620 colon 87.5% | MCF7 breast 67.5% | HCT-116 colon 101% | KM12 colon 85%

C#Cc1cccc(Nc2ncnc3cc4c(cc23)OCCOCCOCCO4)c1
inactive: SR leukemia 53.5% | RPMI-8226 leukemia 70% | OVCAR-8 ovarian 53.9% | OVCAR-5 ovarian 60.4% | OVCAR-4 ovarian 63.2% | IGROV1 ovarian 15.2% | OVCAR-3 ovarian 40.9% | NCI/ADR-RES ovarian 58.5% | T-47D breast 33% | BT-549 breast 50.3% | MDA-MB-435 melanoma 24.6% | SW-620 colon 84.7% | MCF7 breast 56.1% | HCT-116 colon 64.7% | KM12 colon 53%
active: SK-OV-3 ovarian -17%

CCNC(=O)C#Cc1ccc2c(C(=Nc3ccc(CN(C)C)cc3)c3ccccc3)c(O)[nH]c2c1
inactive: RPMI-8226 leukemia 30% | OVCAR-8 ovarian 48.3% | OVCAR-4 ovarian 51.9% | SK-OV-3 ovarian 10.8% | OVCAR-3 ovarian 51% | T-47D breast 62.3% | BT-549 breast 52.8% | MDA-MB-435 melanoma 14.7% | MCF7 breast 33.1%
active: SR leukemia -13.6% | OVCAR-5 ovarian 5.7% | IGROV1 ovarian 5.41% | SW-620 colon 0.412% | HCT-116 colon -16.2% | HCC-2998 colon -17.3% | KM12 colon 6.13%

O=C(c1c(F)ccc(NS(=O)(=O)N2CC[C@@H](F)C2)c1F)c1c[nH]c2ncc(-c3cnc(C4CC4)nc3)cc12
active: SK-OV-3 ovarian 3.3% | T-47D breast 9.33%
inactive: SR leukemia 21.6% | RPMI-8226 leukemia 36.3% | OVCAR-8 ovarian 31.7% | OVCAR-5 ovarian 58.3% | OVCAR-4 ovarian 64.2% | IGROV1 ovarian 17% | OVCAR-3 ovarian 69.4% | NCI/ADR-RES ovarian 102% | BT-549 breast 61.6% | MDA-MB-435 melanoma 16.8% | SW-620 colon 66.6% | MCF7 breast 61.3% | HCT-116 colon 30.8% | KM12 colon 54.4%

NC1=Nc2ccccc2N(O)N1
inactive: SR leukemia 105% | RPMI-8226 leukemia 107% | OVCAR-8 ovarian 104% | OVCAR-5 ovarian 92.4% | SK-OV-3 ovarian 90.9% | IGROV1 ovarian 105% | OVCAR-3 ovarian 111% | HS 578T breast 97.3% | NCI/ADR-RES ovarian 103% | T-47D breast 87.1% | BT-549 breast 95% | MDA-MB-435 melanoma 106% | SW-620 colon 105% | MCF7 breast 94.2% | HCT-116 colon 93.3% | KM12 colon 104%

CO[C@H]1C[C@@H]2CC[C@@H](C)[C@@](O)(O2)C(=O)C(=O)N2CCCC[C@H]2C(=O)O[C@H]([C@H](C)C[C@@H]2CC[C@@H](OP(C)(C)=O)[C@H](OC)C2)CC(=O)[C@H](C)/C=C(\C)[C@@H](O)[C@@H](OC)C(=O)[C@H](C)C[C@H](C)\C=C/C=C/C=C/1C
inactive: SR leukemia 13.1% | RPMI-8226 leukemia 34.8% | OVCAR-8 ovarian 34.3% | OVCAR-5 ovarian 60.7% | SK-OV-3 ovarian 12.2% | IGROV1 ovarian 24.4% | OVCAR-3 ovarian 59.7% | NCI/ADR-RES ovarian 51.4% | T-47D breast 11.5% | BT-549 breast 39.7% | MDA-MB-435 melanoma 56.7% | SW-620 colon 60.1% | MCF7 breast 30.5% | HCT-116 colon 65.1% | HCC-2998 colon 56.4% | KM12 colon 59.6%

Cn1c(=O)c(F)c(Nc2ccc(I)cc2F)c2c(=O)n(C[C@@H](O)CO)cnc21
inactive: SR leukemia 52.4% | RPMI-8226 leukemia 61.2% | OVCAR-8 ovarian 43.9% | SK-OV-3 ovarian 44.8% | IGROV1 ovarian 10.5% | OVCAR-3 ovarian 86.9% | NCI/ADR-RES ovarian 60.6% | T-47D breast 63.7% | BT-549 breast 60.6% | MDA-MB-435 melanoma 44.3% | SW-620 colon 21.6% | MCF7 breast 83.8% | KM12 colon 19.9%
active: OVCAR-5 ovarian 6.95% | HCT-116 colon 9.17% | HCC-2998 colon -37.7%

COc1cc2ncnc(Nc3ccc(O)cc3)c2cc1OC
active: SK-OV-3 ovarian 5.29%
inactive: SR leukemia 27.1% | RPMI-8226 leukemia 97.2% | OVCAR-8 ovarian 70.7% | OVCAR-5 ovarian 59.2% | IGROV1 ovarian 38.2% | OVCAR-3 ovarian 87.4% | NCI/ADR-RES ovarian 91.3% | T-47D breast 53.9% | BT-549 breast 80% | MDA-MB-435 melanoma 91.6% | SW-620 colon 112% | MCF7 breast 90.4% | HCT-116 colon 75.3% | HCC-2998 colon 100% | KM12 colon 89.7%

O=c1[nH]c(N2CCOCC2)nc2scc(-c3ccccc3)c12
inactive: SR leukemia 102% | RPMI-8226 leukemia 97.7% | OVCAR-8 ovarian 96.2% | OVCAR-5 ovarian 104% | SK-OV-3 ovarian 88% | IGROV1 ovarian 101% | OVCAR-3 ovarian 110% | HS 578T breast 102% | NCI/ADR-RES ovarian 98.1% | T-47D breast 80.7% | BT-549 breast 92.4% | MDA-MB-435 melanoma 91.7% | SW-620 colon 110% | MCF7 breast 92.2% | HCT-116 colon 98.3% | HCC-2998 colon 106% | KM12 colon 97.6%

CO[C@H](C(=O)N[C@@H](CCCCNC(=O)OCc1ccccc1)C(=O)OC(C)(C)C)[C@@H]1Cc2cc3cc(OC4CC(OC5CC(O)C(O)C(C)O5)C(O)C(C)O4)c(C)c(O)c3c(O)c2C(=O)[C@H]1OC1CC(OC2CC(OC3CC(C)(O)C(O)C(C)O3)C(O)C(C)O2)C(O)C(C)O1 (stereo partly drawn)
active: SR leukemia 7.17% | RPMI-8226 leukemia -5.01% | OVCAR-5 ovarian -77.9% | SK-OV-3 ovarian -52.7% | HS 578T breast -16.4% | T-47D breast 7.2% | BT-549 breast -79.7% | MDA-MB-435 melanoma -69.8% | SW-620 colon 3.71% | MCF7 breast 3.56% | HCT-116 colon -63.9% | HCC-2998 colon -5.55% | KM12 colon -62.7%
inactive: OVCAR-8 ovarian 12.9% | IGROV1 ovarian 22.2% | OVCAR-3 ovarian 24.8% | NCI/ADR-RES ovarian 73.2%

c1cn2cc(-c3ccc4cn[nH]c4c3)nc(Nc3ccc(N4CCOCC4)cc3)c2n1
active: OVCAR-4 ovarian 3.99%
inactive: SR leukemia 50% | RPMI-8226 leukemia 63.4% | OVCAR-8 ovarian 20% | OVCAR-5 ovarian 64.2% | SK-OV-3 ovarian 21% | IGROV1 ovarian 58.7% | OVCAR-3 ovarian 71.9% | T-47D breast 49.2% | BT-549 breast 66.2% | MDA-MB-435 melanoma 76.8% | SW-620 colon 69.2% | MCF7 breast 66.2% | HCT-116 colon 52.4% | KM12 colon 20.5%

COc1cc(C2CC(c3ccc(Cl)cc3)=NN2c2ccc(Cl)cc2)cc(OC)c1OC (stereo not drawn)
inactive: SR leukemia 98.7% | RPMI-8226 leukemia 83.3% | OVCAR-8 ovarian 101% | OVCAR-5 ovarian 88.1% | OVCAR-4 ovarian 83.2% | SK-OV-3 ovarian 98.2% | IGROV1 ovarian 94.8% | HS 578T breast 84% | NCI/ADR-RES ovarian 95.6% | T-47D breast 86.1% | BT-549 breast 95.6% | MDA-MB-435 melanoma 93.3% | SW-620 colon 96.6% | MCF7 breast 89.5% | HCT-116 colon 93.6% | KM12 colon 96.5%

COc1cc2c(Oc3ccc(NC(=O)C4(C(=O)Nc5ccc(F)cc5)CC4)cc3F)ccnc2cc1OCCCN1CCOCC1
inactive: RPMI-8226 leukemia 10.3% | OVCAR-8 ovarian 26.8% | OVCAR-5 ovarian 11.7% | OVCAR-3 ovarian 46.5% | BT-549 breast 17.8%
active: SR leukemia -16.7% | SK-OV-3 ovarian -13.8% | IGROV1 ovarian -34.7% | NCI/ADR-RES ovarian 9.62% | T-47D breast 0.289% | MDA-MB-435 melanoma -75.1% | SW-620 colon -31.4% | MCF7 breast -22.2% | HCT-116 colon -61.2% | HCC-2998 colon 7.76% | KM12 colon 0.619%
